Test results taken from PubChem BioAssay AID1159580 (chemical genetic matrix, 2015).
Out of some 5,500 compounds screened, about 2,000 (36%) were called active. About 18% were inconclusive and are not listed. Rule as the data show it: active = normalized growth mostly below about 0.91 (no sharp cut-off); inconclusive = no clear call, values can overlap the other calls; inactive = mostly above about 0.92. This is one part of the list.

Test: chemical genetic growth profiling, strain panel (AID 1159580);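 also: tested at 20 µM; growth read once vehicle control cultures reached saturation at 30 °C; 1 = growth at the plate median or of vehicle wells; lower values mean less growth of the strain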
Settings: growth OD
[1] = S. cerevisiae deletion strains, locus YAL013W, strain DEP1, hits give low values
[2] = S. cerevisiae deletion strains, locus YDR150W, strain NUM1, hits give low values
[3] = S. cerevisiae deletion strains, locus YGR078C, strain PAC10, hits give low values
[4] = S. cerevisiae deletion strains, locus YGR229C, strain SMI1, hits give low values
[5] = S. cerevisiae deletion strains, locus YMR307W, strain GAS1, hits give low values
[6] = S. cerevisiae deletion strains, locus YNL128W, strain TEP1, hits give low values
[7] = S. cerevisiae deletion strains, locus YNL153C, strain GIM3, hits give low values
[8] = S. cerevisiae deletion strains, locus YNL322C, strain KRE1, hits give low values
[9] = S. cerevisiae deletion strains, locus YPL241C, strain CIN2, hits give low values

Measured: normalized growth

CC(=O)OC1CC(OC(C)=O)C2(C)C(CC(OC(C)=O)C3(C)C2CCC2(C)C(c4ccoc4)OC(=O)C4OC423)C1(C)C (stereo not drawn)
inactive: [1] 0.995 | S. cerevisiae deletion strains, locus YBR021W, strain FUR4, hits give low values 0.986 | S. cerevisiae deletion strains, locus YBR229C, strain ROT2, hits give low values 0.984 | S. cerevisiae deletion strains, locus YCL029C, strain bik1, hits give low values 0.984 | S. cerevisiae deletion strains, locus YDL035C, strain GPR1, hits give low values 0.97 | S. cerevisiae deletion strains, locus YDL074C, strain BRE1, hits give low values 1.03 | S. cerevisiae deletion strains, locus YDL101C, strain DUN1, hits give low values 0.978 | S. cerevisiae deletion strains, locus YDL134C, strain PPH21, hits give low values 1 | S. cerevisiae deletion strains, locus YDL185W, strain tfp1, hits give low values 0.986 | S. cerevisiae deletion strains, locus YDL192W, strain arf1, hits give low values 0.99 | S. cerevisiae deletion strains, locus YDR101C, strain arx1, hits give low values 0.981 | [2] 1 | S. cerevisiae deletion strains, locus YDR162C, strain NBP2, hits give low values 1.01 | S. cerevisiae deletion strains, locus YDR318W, strain mcm21, hits give low values 0.986 | S. cerevisiae deletion strains, locus YDR388W, hits give low values 0.988 | S. cerevisiae deletion strains, locus YDR502C, strain sam2, hits give low values 1 | S. cerevisiae deletion strains, locus YEL061C, strain CIN8, hits give low values 0.995 | S. cerevisiae deletion strains, locus YER110C, hits give low values 0.977 | S. cerevisiae deletion strains, locus YER155C, strain BEM2, hits give low values 0.976 | S. cerevisiae deletion strains, locus YER167W, strain BCK2, hits give low values 0.973 | S. cerevisiae deletion strains, locus YGL078C, strain dbp3, hits give low values 1 | S. cerevisiae deletion strains, locus YGL086W, strain mad1, hits give low values 0.99 | S. cerevisiae deletion strains, locus YGL248W, strain PDE1, hits give low values 1 | [3] 1.04 | S. cerevisiae deletion strains, locus YGR135W, strain pre9, hits give low values 1.02 | [4] 0.997 | S. cerevisiae deletion strains, locus YGR252W, strain gcn5, hits give low values 0.951 | S. cerevisiae deletion strains, locus YHR030C, strain SLT2, hits give low values 0.984 | S. cerevisiae deletion strains, locus YHR079C, strain IRE1 (second series), hits give low values 0.99 | S. cerevisiae deletion strains, locus YHR094C, strain hxt1, hits give low values 0.984 | S. cerevisiae deletion strains, locus YHR129C, strain ARP1, hits give low values 0.997 | S. cerevisiae deletion strains, locus YHR200W, strain rpn10, hits give low values 0.99 | S. cerevisiae deletion strains, locus YIL066C, strain RNR3, hits give low values 0.986 | S. cerevisiae deletion strains, locus YIL073C, strain SPO22, hits give low values 0.954 | S. cerevisiae deletion strains, locus YIL125W, strain kgd1, hits give low values 0.983 | S. cerevisiae deletion strains, locus YIR030C, strain dcg1, hits give low values 0.984 | S. cerevisiae deletion strains, locus YJL095W, strain BCK1, hits give low values 1.03 | S. cerevisiae deletion strains, locus YJL134W, strain LCB3, hits give low values 0.984 | S. cerevisiae deletion strains, locus YJL168C, strain set2, hits give low values 0.986 | S. cerevisiae deletion strains, locus YJL187C, strain SWE1 (second series), hits give low values 1.01 | S. cerevisiae deletion strains, locus YJR043C, strain POL32, hits give low values 0.98 | S. cerevisiae deletion strains, locus YJR075W, strain HOC1, hits give low values 1.01 | S. cerevisiae deletion strains, locus YKL009W, strain mrt4, hits give low values 0.971 | S. cerevisiae deletion strains, locus YKL068W, hits give low values 1 | S. cerevisiae deletion strains, locus YKL085W, strain MDH1 (second series), hits give low values 0.992 | S. cerevisiae deletion strains, locus YKL085W, strain MDH1, hits give low values 0.992 | S. cerevisiae deletion strains, locus YKL190W, strain CNB1, hits give low values 1 | S. cerevisiae deletion strains, locus YKR001C, strain vps1, hits give low values 1.01 | S. cerevisiae deletion strains, locus YLR039C, strain RIC1, hits give low values 0.929 | S. cerevisiae deletion strains, locus YLR058C, strain SHM2, hits give low values 0.984 | S. cerevisiae deletion strains, locus YLR102C, strain apc9, hits give low values 0.979 | S. cerevisiae deletion strains, locus YLR262C, strain YPT6, hits give low values 0.975 | S. cerevisiae deletion strains, locus YLR268W, strain sec22, hits give low values 1 | S. cerevisiae deletion strains, locus YLR330W, strain CHS5, hits give low values 0.989 | S. cerevisiae deletion strains, locus YLR342W, strain FKS1 (second series), hits give low values 0.941 | S. cerevisiae deletion strains, locus YLR371W, strain rom2, hits give low values 0.977 | S. cerevisiae deletion strains, locus YLR418C, strain cdc73, hits give low values 0.988 | S. cerevisiae deletion strains, locus YML016C, strain PPZ1, hits give low values 0.993 | S. cerevisiae deletion strains, locus YML032C, strain rad52, hits give low values 0.976 | S. cerevisiae deletion strains, locus YML124C, strain tub3, hits give low values 0.996 | S. cerevisiae deletion strains, locus YMR078C, strain ctf18, hits give low values 0.97 | S. cerevisiae deletion strains, locus YMR223W, strain ubp8, hits give low values 0.981 | S. cerevisiae deletion strains, locus YMR263W, strain SAP30, hits give low values 1.03 | [5] 0.909 | S. cerevisiae deletion strains, locus YNL067W, strain RPL9B, hits give low values 1.03 | [6] 0.995 | [7] 1.04 | S. cerevisiae deletion strains, locus YNL233W, strain BNI4, hits give low values 0.999 | S. cerevisiae deletion strains, locus YNL250W, strain rad50, hits give low values 0.974 | S. cerevisiae deletion strains, locus YNL271C, strain bni1, hits give low values 0.988 | S. cerevisiae deletion strains, locus YNL298W, strain CLA4, hits give low values 0.985 | S. cerevisiae deletion strains, locus YNL307C, strain MCK1, hits give low values 0.965 | [8] 0.986 | S. cerevisiae deletion strains, locus YNR052C, strain pop2, hits give low values 0.987 | S. cerevisiae deletion strains, locus YOL006C, strain TOP1, hits give low values 0.977 | S. cerevisiae deletion strains, locus YOL012C, strain htz1 1.14 | S. cerevisiae deletion strains, locus YOL147C, strain pex11, hits give low values 0.996 | S. cerevisiae deletion strains, locus YOR061W, strain CKA2, hits give low values 0.994 | S. cerevisiae deletion strains, locus YOR069W, strain VPS5, hits give low values 0.963 | S. cerevisiae deletion strains, locus YOR136W, strain idh2, hits give low values 0.981 | S. cerevisiae deletion strains, locus YOR144C, strain elg1, hits give low values 0.998 | S. cerevisiae deletion strains, locus YOR184W, strain ser1, hits give low values 0.959 | S. cerevisiae deletion strains, locus YOR316C, strain cot1, hits give low values 0.987 | S. cerevisiae deletion strains, locus YPL055C, strain LGE1, hits give low values 1.04 | [9] 0.994 | S. cerevisiae deletion strains, locus YPR119W, strain clb2, hits give low values 0.992 | S. cerevisiae deletion strains, locus YPR141C, strain kar3, hits give low values 0.985 | S. cerevisiae deletion strains, locus YPR163C, strain tif3, hits give low values 0.992 | S. cerevisiae deletion strains, locus YPR167C, strain met16, hits give low values 0.992 | S. cerevisiae deletion strains, strain wtn01, hits give low values 0.996 | S. cerevisiae strains, strain wild type, hits give low values 0.983

CC[C@H](CO)Nc1nc(NCc2ccccc2)c2ncn(C(C)C)c2n1
inactive: [1] 1.01 | S. cerevisiae deletion strains, locus YAL040C, strain CLN3, hits give low values 0.992 | S. cerevisiae deletion strains, locus YCL061C, strain MRC1 (second series), hits give low values 1 | [2] 0.992 | S. cerevisiae deletion strains, locus YDR363W, strain ESC2, hits give low values 0.991 | S. cerevisiae deletion strains, locus YER002W, strain NOP16, hits give low values 1.03 | [3] 0.995 | [4] 1.04 | [5] 0.967 | [6] 1.03 | [7] 1 | S. cerevisiae deletion strains, locus YNL175C, strain NOP13, hits give low values 1 | S. cerevisiae deletion strains, locus YNL197C, strain WHI3, hits give low values 1 | S. cerevisiae deletion strains, locus YNL224C, strain SQS1, hits give low values 1.01 | [8] 1.02 | S. cerevisiae deletion strains, locus YOR083W, strain WHI5 (second series), hits give low values 1.01 | [9] 0.997
